# Compound activity from PubChem.
# Pf growth 48h: inhibits P. falciparum growth in the first generation, 48 h; actives 5.9% (n = 310,000); Potency, µM (titrated, usually from 28.7 µM), for inactives: top-dose activity change, negative = inhibition, hits mostly inhibitors; AID 504832; P. falciparum luciferase growth in erythrocytes, 48 h; also: % is scaled to controls: 0 for no effect and ±100 for the full control effect
#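 Here the parasites carry a stable luciferase gene and grow inside erythrocytes in Albumax-based RPMI medium with compound for one erythrocytic cycle. Activity is scored as loss of luminescent signal.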
# VACV mCherry inh: vaccinia inhibition (mCherry reporter); Vaccinia virus mCherry reporter infection, fluorescence; Potency, µM (series often up to 36.5 µM), without a hit: at the highest dose activity change, negative = inhibition, most hits filed as inhibitors; actives 0.63% (n = 310,000); calls by dose curve; tested in A549 cells; also: % is scaled to controls: 0 for no effect and ±100 for the full control effect; nearly all actives have a fitted effect of over 35% in size
# HCV inhibitor: inhibitors of hepatitis C virus infection; Huh7.5.1 HCVcc-Cre infection, luciferase reporter, 44 h; Potency, µM (doses to about 41.8 µM), inactives show at the highest dose activity change, negative = inhibition, hits mostly inhibitors; actives 3.4% (n = 340,000); AID 651820; also: % is scaled to controls: 0 for no effect and ±100 for the full control effect
#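 Luciferase read-out (15 sec integration) after a 15 min room-temperature substrate step quantifies HCVcc-Cre infection. Cells, 1,000 per well, had compound added 4 h post-plating, then virus at ~0.5 moi, and were cultured 44 h.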
# Pf growth 96h: inhibits malaria parasite growth, 96 h; Potency, µM (titrated, usually from 28.7 µM), without a hit: at the top dose activity change, negative = inhibition, actives largely listed as inhibitors; actives 6.9% (n = 320,000); P. falciparum luciferase reporter growth, 96 h; also: % is scaled to controls: 0 for no effect and ±100 for the full control effect
#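 Erythrocytes infected with luciferase-expressing P. falciparum were dispensed at 2% hematocrit and 0.05% parasitemia (final), then incubated with compounds 96 hours at 37 C in 5% CO2. Luminescence after detection reagent addition reported growth.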
# NS1 function inh: blocks influenza NS1 protein function. Potency, µM (doses to about 46.1 µM), for inactives: at the highest dose activity, positive = more growth. actives 0.4% (n = 270,000); calls by dose curve; also: actives are rising curves; nearly all actives have a fitted effect of over 50% in size
#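 Read-out: OD600 growth recovery of NS1-expressing budding yeast. Cells grown overnight at 30C in -URA glucose medium, washed, resuspended and diluted 1:100 in 2% galactose assay medium, pH 6.0. Same strain lacking NS1 served as positive control.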
# Vaccinia Venus: inhibitors of vaccinia virus (Venus reporter); Vaccinia virus Venus reporter expression, fluorescence; Potency, µM (doses to about 36.5 µM), for the others: at the highest dose activity change, negative = inhibition, actives largely listed as inhibitors; actives 0.46% (n = 330,000); AID 720580; calls by dose curve; tested in A549 cells; also: % is scaled to controls: 0 for no effect and ±100 for the full control effect; nearly all actives have a fitted effect of over 30% in size
# * hit, by the source's call; i = inactive; u = inconclusive; x = no result given; [ ] = another dose, or the depositor's remark. Most compounds without a hit are left out; they make up all but 11% or so of the library. Unless noted, calls follow the shape of the dose curve; as a rule, active = well fitted inhibition curve with a large enough effect; inconclusive = small, poorly fitted or top-dose-only effect, or another doubt; inactive = no such curve, though single readings can be large or run the other way. Potency is read from the fitted curve at half-maximal effect.
SMILES,Pf growth 48h,VACV mCherry inh,HCV inhibitor,Pf growth 96h,NS1 function inh,Vaccinia Venus
CCN(CC)C1CCN(C(=O)c2cnn(-c3ncc4c(n3)-c3ccccc3CCC4)c2COC)C1 (stereo not given),x,-7.2%,x,x,x,-1.1%
CN(C)c1ccc2cc(S(=O)(=O)O)cc(O)c2c1,x,u,30.9%,x,x,7.7%
Cc1ccnc(NC(=O)COc2ccc3oc4c(c3c2)CCCC4)c1,125.2%,x,1.0%,11.7µM*,-7.5%,-8.2%
CC[N+]1=CN(c2ccccc2)C(C)=CC1(C)C,u,-18.6%,11.6%,4.15µM*,9.4%,-17.2%
Cc1cc(C)c(NC(=S)N(CCN(C)C)Cc2cccs2)c(C)c1,-26.8%,-22.2%,10.1%,3.29µM*,x,-4.6%
COc1ccc(CCC(=O)NCCc2nc3ccccc3[nH]2)cc1,-3.5%,-10.3%,1.4%,u,x,-6.8%
C#CCOCCOCCOCCNc1nc(N2CCOCC2)nc(N2CCN(C(=O)[C@H](Cc3cc4ccccc4[nH]3)n3cc([C@@H](N)Cc4ccc(O)cc4)nn3)CC2)n1,u,u,9.7%,1.85µM*,-1.8%,-8.5%
O=S(=O)(Cc1ccccc1Cl)N1CCCCC1,4.8%,-22.5%,u,-1.7%,3.6%,-13.7%
CCOc1ccccc1NC(=S)Nc1ncccc1C,4.6%,u,6.31µM*,91.2%,-4.4%,u
O=C(NC1CC1)c1ccc(CSCc2ccccc2Cl)o1,1.85µM*,x,-8.7%,23.7%,-20.6%,x
Cc1ccc(NNC(=O)c2ccno2)cc1Cl,-15.0%,x,11.2µM*,u,-62.0%,x
CCOC(=O)c1cc(OC(=O)c2ccccc2C)n(-c2ccccc2)n1,x,1.3%,x,x,x,-2.3%
Cc1ccc(/C=C2\C(=O)Nc3ccccc32)o1,34.8%,-22.6%,u,90.2%,-34.3%,-22.5%
CCCC(=O)Nc1nc2n(n1)C(c1ccccc1)CC(=O)N2 (stereo not given),0.9%,x,19.9%,86.0%,-2.1%,x
COc1ccc(Cl)cc1NC(=S)NCCC(c1ccccc1)c1ccccc1,u,-26.7%,u,u,17.7%,-21.1%
Nc1cc(C(=O)Nc2ccc(Cl)cc2)ccc1N1CC2CC(C1)c1cccc(=O)n1C2 (stereo not given),-18.5%,x,u,u,8.9%,x
CC(C)[C@H](NC(=O)c1ccc(Cl)cc1)C(=O)OCC(=O)N1CCN(c2ccccc2)CC1,x,-10.1%,u,x,x,-15.9%
COc1ccc(N(C(=O)c2snc(C(N)=O)c2N)C(C(=O)NCc2ccc(F)cc2)c2ccc(O)cc2)cc1 (stereo not given),0.0%,-6.0%,u,u,10.1%,5.5%
COc1ccc(/C=N/NC(=O)Nc2cccc3nsnc23)cc1OC,15.4%,i,5.62µM*,11.6%,-3.4%,-12.3%
Cc1ccc2nc(/C(C#N)=C\c3ccc([N+](=O)[O-])o3)[nH]c2c1,10.4µM*,i,u,u,-138.5%,-11.5%
O=C(CSc1ncnc2ccccc12)NCc1ccco1,-13.5%,x,5.3%,u,-12.5%,-10.1%
O=C1C=CC2(O[C@H](c3ccccc3)[C@@H](c3ccccc3)O2)[C@H](Sc2ccccc2O)C1,x,10µM*,u,x,x,u
COC(=O)c1[nH]c2ccc(C)cc2c1NC(=O)CN1CCN(c2ccc(F)cc2)CC1,u,u,u,u,3.5%,-14.0%
O=C(CSc1nnc(-c2cccnc2)n1Cc1ccco1)N1CCc2ccccc21,-22.5%,x,-11.1%,0.0%,-6.5%,x
Cc1cc(/C=C(/C#N)c2nc3ccccc3[nH]2)c(C)n1-c1ccccc1C(=O)O,8.28µM*,-8.6%,16.3%,18.8%,x,14.0%
SMILES,Pf growth 48h,VACV mCherry inh,HCV inhibitor,Pf growth 96h,NS1 function inh,Vaccinia Venus
CCc1nc2ccc(C(=O)Nc3ccc(OC)c(OC)c3)cn2c1N(C)Cc1ccc(N(C)C)cc1,x,16.5%,x,x,x,1.9%
CN1CCN(C(=O)CCN2C(=O)/C(=C\c3ccccc3F)SC2=S)CC1,u,x,u,11.7µM*,-6.7%,x
Nc1cc(=O)[nH]c2nnc(SCC(=O)Nc3cccc4ccccc34)n12,-5.2%,-2.2%,2.9%,7.38µM*,-12.4%,-2.3%
C[N+](C)(C)CC(=O)Nc1ccc(Cl)cc1C(=O)c1ccccc1,11.7µM*,1.8%,8.2%,20.2%,x,-1.9%
CCn1c(C)c(C)c2cc(C(=O)NCCc3cc(OC)c(OC)c(OC)c3)ccc21,x,i,x,x,x,-15.9%
Cc1cc(C)n(-c2ccc(C(=O)NCC(c3ccco3)N3CCCC3)cc2)n1 (stereo not given),u,x,0.2%,5.22µM*,x,x
O=C(COc1ccccc1)Nc1nnc(-c2ccc(F)cc2)o1,22.1%,i,1.9%,11.7µM*,-66.5%,-10.9%
Cc1cc(-c2ccccc2)cc(C)n1,x,-3.5%,3.4%,x,x,3.2%
C[n+]1ccc(/C=C/c2cc[n+](C)c3ccccc23)c2ccccc21,x,u,x,x,x,10µM*
CCN1C(Nc2ccccc2)=NC[C@@H]1CC(C)C,12.6%,-2.4%,-4.3%,30.8%,-9.3%,-4.9%
COc1ccccc1N1CCN(C(=O)c2ccc3c(c2)N(Cc2cc(C)ccc2C)C(=O)c2ccccc2S3(=O)=O)CC1,x,-18.1%,x,x,x,-19.0%
COc1ccc(OC)c(CNC(=O)CCNC(=O)Cn2ccc3ccccc3c2=O)c1,7.1%,i,-3.6%,-13.8%,-13.7%,-9.4%
O=C(OCc1ccc(C(=O)c2ccccc2)cc1)c1cccc(-c2nnc(-c3ccccc3)o2)c1,33.6%,x,14.1µM*,167.4%,14.5%,x
Cc1ccc(S(=O)(=O)N2CCN(c3ncnc4sccc34)CC2)cc1C,13.1µM*,u,11.2µM*,11.7µM*,x,u
CC(=O)Nc1ccc(C2=NNC(=Nc3ccc(S(=O)(=O)N4CCOCC4)cc3)SC2)cc1,u,-15.4%,u,11.7µM*,u,-2.5%
CC12CCC3c4ccc(O)cc4CCC3C1CC(O)C2O (stereo not given),8.1%,i,11.9%,0.9%,x,-14.1%
